Data on 53 compounds can be found in ChEMBL document CHEMBL3988442, “University of Dundee, Small-Polar-MMV Screening Library” (2021).

About 13,000 (27%) of roughly 48,000 compounds showed an effect of 50% or more. This is one part of the list.

This test concerns Wolbachia pipientis. The test is described as follows: Anti-Wolbachia Cell-Based Screen. Format: functional. As to conditions: 5 µM. Also noted: scale not given: in the data most compounds retested in dose-response had high values.
In the case of `Cc1nccn1C1CCCN(C(=O)c2cc3ccccc3[nH]2)C1` (stereo not drawn), the “Percent Effect” value is on record as -11.12%.

For the compound `CN(CC(O)CO)C(=O)c1coc(COc2cccc(F)c2)n1` (stereo not drawn), the “Percent Effect” value was -18.15%. Next, `CS(=O)(=O)NCC1CCCN(C(=O)c2ccc3c(c2)CCC3)C1` (stereo not drawn): -4.65%; `Cc1nc(C)c(C)c(NCCSc2ccccn2)n1`: -2.821%; `CCN1Cc2c(C(=O)NC)ncn2-c2ccccc2S1(=O)=O`: -8.627%. Next, `CC(NC(=O)N(C)Cc1ccsc1)c1nncn1C` (stereo not drawn): -12.05%; `Cc1cc(CNC(=O)N2CCN(C(C)c3cccnc3)CC2)c(C)o1` (stereo not drawn): -1.868%. For the compound `COC(=O)N1CCN(c2ncnc3nc(C)cc(C)c23)CC1`, the “Percent Effect” value was found to be 98.52%. `Cn1cc(Br)cc1C(=O)NC1(C#N)CC1`: the “Percent Effect” value was -11.26%. For `COc1ncc(CN2CCCC2c2[nH]ncc2C(=O)N(C)C)cn1` (stereo not drawn) the value was 107.3%; for `OC[C@H]1CN(Cc2c(Cl)cncc2Cl)C[C@H]1CN1CCOCC1`, 11.24%. For `Cc1cc(N2CCC3(CCCN(CCO)C3=O)C2)nc(C)c1C#N` (stereo not drawn) the value was 111%. With `O=C(NCCCN1CCN(c2ncccn2)CC1)Nc1ccccn1`, the “Percent Effect” value was determined as 10.78%. Next, `CC1CN(S(=O)(=O)c2ccc(F)cc2F)c2cccnc2O1` (stereo not drawn): -5.201%. Next, `Cn1ncc2c(N3CCN4CCCCC4C3)nc(C3CCCC3)nc21` (stereo not drawn): 111.9%; `CCn1nc2c(cc1=O)CN(Cc1nc(N)c3ccccc3n1)CC2`: 12.33%. Next, `Cc1ccc(CN(C)C(=O)CN2CCCC2Cn2cccn2)o1` (stereo not drawn): 15.96%; `OC(c1cccs1)C1CCN(c2ncccn2)CC1` (stereo not drawn): 0.2293%. In the case of `CN(C)C(=O)CCN1CC(c2ccccc2)(c2ccccc2)CCC1=O`, the “Percent Effect” value turned out to be -7.363%.

On to `Cc1ccc(C(=O)NCCN2CCOCC2)c(=O)[nH]1`, for which the “Percent Effect” value is on record as 10.08%.

Turning to `N#Cc1ccnc(N2CCN(C(=O)c3ccc4c(c3)CCO4)CC2)c1`, the “Percent Effect” value was 2.896%.

For `CCC1CCN(CCn2cnc3c(C)csc3c2=O)CC1`, the “Percent Effect” value is on record as -5.154%.

On to `O=C(Nc1ncn(Cc2cccc(Br)c2)n1)C1CCC1`, for which the “Percent Effect” value is 6.264%. Next, `CCc1cc(-c2ccnc3c2ccn3C)nc(N2CCOCC2)n1`: 67.54%.

For `Cc1cccc(CN2CCc3ncnc(Oc4cccnc4)c3CC2)n1`, the “Percent Effect” value was 126.9%. For `Cc1cc(C(=O)N2C[C@H](CO)C[C@H](CN3CCOCC3)C2)nc(C)n1` the value was -11.42%. For `CC(C)(O)C1CCCN(C(=O)Nc2nc(-c3ccccc3)ns2)C1` (stereo not drawn) the value was -3.959%; for `Cc1ccc(OCC2CCCN(c3cc(C(N)=O)ccn3)C2)cc1` (stereo not drawn), 0.1163%; for `Cc1nc(O)c2c(n1)CCN(Cc1cc(C)sc1C)CC2`, 92.9%. With `CCOc1cc(C(=O)N2CCCC(c3noc(CC)n3)C2)ccn1` (stereo not drawn), the “Percent Effect” value was 112.4%. For `O=C(Cn1ccc2ccccc21)Nc1cc(N2CCOCC2)ncn1` the value was -11.42%; for `Cc1ncc(CN(C)C(=O)Nc2ccc(CN3CCOC3=O)cc2)s1`, 8.802%; for `Cc1cc(N(C)CCn2ccnc2C)n2nccc2n1`, 3.132%. For `O=C(NCCN1CCCCC1)c1ccn(-c2ccccc2)n1` the value was 106.8%; for `CN(Cc1ccsc1)C(=O)CN1CCOC(Cn2cncn2)C1` (stereo not drawn), 122.3%; for `CCCNC(=O)COc1ccc(C)cn1`, 4.173%. For the compound `Cc1cc(CNc2ccc(C(=O)N3CCCC(C)C3)cc2C)no1` (stereo not drawn), the “Percent Effect” value is 0.152%. For `Cc1cc(C)n(C2CN(CC(O)Cn3cccn3)C2)n1` (stereo not drawn), the “Percent Effect” value is -3.488%.

`NC1(C(=O)N2CCC(c3cc(-c4ccccc4Cl)n[nH]3)CC2)CCC1`: the “Percent Effect” value is -26.69%. Consider `Cc1cc(Cl)ccc1C(=O)N[C@H]1CN(S(C)(=O)=O)C[C@@H]1C1CC1`, for which the “Percent Effect” value is recorded as 11.67%. Turning to `CC(NC(=O)c1ccnn1C)c1ccc(OCC2CC2)c(F)c1` (stereo not drawn), the “Percent Effect” value is listed as 28.88%. As to `O=S(=O)(CCN1CCCC1Cn1cncn1)c1ccccc1` (stereo not drawn), the “Percent Effect” value amounted to 102.1%.

`COc1ccc(C(C)NC(=O)Nc2nnc(C)s2)cc1OC` (stereo not drawn): the “Percent Effect” value amounted to 6.701%.

With `NS(=O)(=O)N1CCC(C(=O)Nc2cccc(OC(F)F)c2)CC1`, the “Percent Effect” value came out at 23.74%. As to `CN1CCN(Cc2cccc(NCc3cc[nH]n3)c2)CC1`, the “Percent Effect” value was -14.54%.

Regarding `Cc1ccc(NC(=O)CN(C)C(=O)c2ccc(-n3cccc3)nc2)nc1`, the “Percent Effect” value was -2.8%. With `CN1CC(=O)N(c2cccc(F)c2)CC12CCN(Cc1cccnc1)C2.O=C(O)C(F)(F)F.O=C(O)C(F)(F)F.O=C(O)C(F)(F)F` (stereo not drawn), the “Percent Effect” value was determined as -7.08%. As for `CN(CCc1ccccn1)C(=O)c1ccccc1F`, the “Percent Effect” value was -16.13%.

Regarding `COC(=O)CCNC(=O)c1nnn(-c2ccccc2)c1C(F)(F)F`, the “Percent Effect” value turned out to be -9.818%. On to `CCOC(C)C(=O)Nc1ccc2c(ccn2CC)c1` (stereo not drawn), for which the “Percent Effect” value is -6.658%.

Turning to `COc1cc(C)ccc1OCCN1CC[C@@]2(O)CCNC[C@H]2C1`, the “Percent Effect” value is 28.12%. Take `c1cncc(OCc2nc(C3CC3)nn2-c2ccc3c(c2)OCCO3)c1`: the “Percent Effect” value is recorded as 1.227%. For `COc1cccc(N2CCC(N3C[C@@H](NC(C)=O)[C@H](C(C)C)C3)CC2)c1` the value was 4.736%.
